Only a sample is shown.
aSyn UTR act = Activators via SNCA 5'UTR binding, MLPCN; alpha-synuclein 5'UTR reporter, activators screen; activity score, % (tested at 7.5 µM), hits read low; 300,000 compounds, 7.1% hits; AID 1814, 2009; in the data active = activity score below about -60%
Of the large screens only hits and unclear results are named; the others gave an inactive call.

Clc1ccccc1-c1csc(Nc2cccnc2)n1	aSyn UTR act -71
CCOC(=O)C1(Cc2ccccc2)CCCN(C(=O)C=C(C)C)C1 (stereo not given)	aSyn UTR act -137.0
Cc1c(Cl)ccc2sc(NC(=O)c3ccco3)nc12	aSyn UTR act -199
C/C(=N/O)c1cccc(N2Cc3ccccc3C2)c1	aSyn UTR act -74
Cc1ccc(NC(=O)c2noc3c2CCc2ccccc2-3)cc1	aSyn UTR act -205.2
Cc1cccc(-c2nc(C#N)c(NC3CCCCC3)o2)c1	aSyn UTR act -171.2
COc1ccc(-c2csc(NC(=O)c3ccccc3NS(=O)(=O)c3ccc(F)c(F)c3)n2)cc1	none
Cc1ccc(O)c(NC(=O)c2noc3c2CCc2ccccc2-3)c1	aSyn UTR act -122
COc1ccc(NC(=O)c2cccc(Oc3ccccc3)c2)cn1	aSyn UTR act -109
C=COC(=O)c1sc2nc(C)cc(C)c2c1N	aSyn UTR act -62
Cc1ccc(-n2nc3c([n+]2[O-])CCc2c-3no[n+]2[O-])cc1	aSyn UTR act -140.5
Cc1ccc(NC(=O)Nc2cccc([N+](=O)[O-])c2)cc1F	aSyn UTR act -87
O=C(NCCCCCCOC1=NS(=O)(=O)c2ccccc21)C(=O)Nc1ccccc1	aSyn UTR act -93
CCOC(=O)c1sc(NC(=O)c2cccnc2)nc1C	aSyn UTR act -100
Clc1ccc(-c2noc(CN3CCOCC3)n2)cc1	aSyn UTR act -86
Cc1nn(-c2ccc(C(=O)O)cc2)c(N)c1-c1ccccc1	aSyn UTR act -179
O=C(Nc1ccc([N+](=O)[O-])cc1)C(=O)Nc1cccc(C(=O)O)c1	none
CC1(C)CN=c2s/c(=C\c3ccc(Cl)cc3)c(=O)n2C1	aSyn UTR act -111.3
Cc1cc(C(=O)N/N=C/c2cc(Br)ccc2OC(=O)c2ccccc2Cl)n[nH]1	none
O=C1c2ccccc2C(=O)N1CCOc1ccccc1	aSyn UTR act -96
C[n+]1c(/C=C/c2ccc(O)cc2)ccc2ccccc21	aSyn UTR act -172
Clc1cc2nc3ccccn3c2cc1Cl	aSyn UTR act -115.1
O=C(Nc1ccc(-c2cnco2)cc1)c1ccccc1	aSyn UTR act -172.5
Cc1nc2cc(-c3ccccc3)nn2c(C)c1CCC(=O)NCc1ccco1	none
O=C(COc1ccccc1)Nc1cccc(-c2nc3cc4ccccc4cc3[nH]2)c1	aSyn UTR act -140
CC(/C=C/c1ccc2c(c1)OCO2)=N/NC(=O)CNc1ccc(C)cc1	aSyn UTR act -61.8
Cc1cccnc1Nc1nc(-c2ccccc2)cs1	aSyn UTR act -128.3
O=C(OCCc1ccccc1)c1cc(O)c(O)c(O)c1	aSyn UTR act -104.6
CCCC(=O)NC(=S)Nc1nc(-c2ccc(OC)cc2)cs1	aSyn UTR act -65
COc1cccc(NC(=O)c2nnn(Cc3ccc(Br)cc3F)c2N)c1	aSyn UTR act -80
O=C1C[C@H]2[C@H](CO)[C@@H](OC(=O)c3ccc(-c4ccccc4)cc3)C[C@H]2O1	aSyn UTR act -87
COc1cc(SC)ccc1C(=O)Nc1ccc(Br)cn1	none
CS(=O)(=O)N1CCN(c2ccc(NC(=O)c3cc4ccccc4o3)cc2)CC1	aSyn UTR act -115.8
O=C(Nc1cccnc1)c1cnc2ccccc2n1	aSyn UTR act -72.8
O=C(Nc1ccccc1)c1cc2ccccc2c(=O)s1	aSyn UTR act -209
CCOc1ccc(NC(=S)Nc2cccc3ccccc23)cc1	aSyn UTR act -63.4
CCc1ccc(Nc2ncnc3nc[nH]c23)cc1	aSyn UTR act -70
COc1ccc2cc(C3OCCO3)c(Cl)nc2c1	aSyn UTR act -108
Cc1ccc(NC(=O)c2ccc(OC(=O)CCN3C(=O)c4ccccc4C3=O)cc2)cc1	aSyn UTR act -146
Cc1ccc(NC(=O)c2onc(C)c2Cl)cc1	aSyn UTR act -151
Cn1c(CSc2nc3ccccc3s2)nc2ccccc21	aSyn UTR act -140
CCN(CC)S(=O)(=O)c1ccc2oc(Nc3ccccc3)nc2c1	aSyn UTR act -129
O=C(COc1ccccc1F)Nc1ccc2c(c1)OCCO2	aSyn UTR act -75
CCc1ccc(NC(=O)c2cnc(SC)nc2C)cc1	aSyn UTR act -93
O=C(COC(=O)c1ccc(O)cc1)Nc1cccc(S(=O)(=O)N2CCCCC2)c1	none
Cc1cccc(/C(N)=N/OC(=O)N2c3ccccc3Sc3ccccc32)c1	aSyn UTR act -70
COc1cc(/C=C2/C(=N)N3C(c4ccccc4)=CSC3=NC2=O)ccc1OCC(=O)O	aSyn UTR act -68
O=[N+]([O-])c1ccccc1OCCCn1cnc2ccccc21	aSyn UTR act -100
Cc1nn(-c2nc3ccccc3s2)c(N)c1-c1ccc(Cl)cc1	aSyn UTR act -203
COc1cc(/C=N/NC(=O)CNc2n[nH]c(=O)[nH]c2=O)ccc1OCc1ccccc1	aSyn UTR act -75.1
CCOc1ccc(-c2csc(NNC3=NCCCCC3)n2)cc1	aSyn UTR act -87.8
COc1ccc(NC(=O)C#Cc2ccccc2)cc1OC	aSyn UTR act -212.3
Cc1cc(CNC(=O)c2cccc(OC3CCN(S(=O)(=O)N(C)C)CC3)c2)on1	aSyn UTR act -138.6
COc1ccc(C(=O)/C=C2\NCCc3cc(OC)c(OC)cc32)cc1OC	none
COc1ccc(C(=S)N2CCOCC2)cc1OS(=O)(=O)c1ccccc1[N+](=O)[O-]	aSyn UTR act -70
CC(=O)c1ccc(NC(=O)c2cc(Cl)sc2Cl)cc1	aSyn UTR act -155.8
COc1ccc2nc(SCC(=O)c3ccco3)[nH]c2c1	aSyn UTR act -105
O=C(Nc1ccc2c(c1)OCO2)Nc1ccc(F)cc1F	aSyn UTR act -138
CNc1nc(-c2ccc([N+](=O)[O-])cc2)cs1	aSyn UTR act -134.7
CN(C)c1ncnc2c1ncn2C1OC(CO)C(O)C1O (stereo not given)	none
Cc1ccc2nc(NC(=S)NC(=O)c3ccc(OC(C)C)cc3)sc2c1	aSyn UTR act -107
O=C(Nc1nc2ccccc2s1)c1ccc([N+](=O)[O-])o1	aSyn UTR act -173
Cc1ccc(NC(=O)c2nc3nccc(C)n3n2)c(C)c1	aSyn UTR act -63.7
CCC(=O)c1ccc(OCc2ccccc2)c(OC)c1	aSyn UTR act -85
Cc1ccc(NC(=O)Nc2ccc(Cl)cn2)cc1	aSyn UTR act -147.1
CCOc1ccc(C2=Nn3c(nnc3-c3ccc(OC)cc3)SC2)cc1	none
CC(C)(C)c1csc(NC(=O)c2cccs2)n1	aSyn UTR act -84
Cc1ccc(NC(=O)CNC(C)c2ccccc2)cc1 (stereo not given)	aSyn UTR act -73
CN(C)c1ccc(/C=N/NC(=O)c2ccco2)cc1	aSyn UTR act -78
O=C(CSC1=NCCS1)Nc1nc2ccccc2s1	aSyn UTR act -154
O=C(Nc1ccc2c(c1)OCO2)c1cccc(S(=O)(=O)N2CCCC2)c1	aSyn UTR act -104
COc1ccc(NC(=O)c2cc(-c3ccccc3Cl)on2)cc1OC	aSyn UTR act -96
Clc1ccc(-c2cc(CN3CCCCC3)no2)cc1Cl	aSyn UTR act -114.4
COc1ccc(NC(=O)c2ccc3c(c2)OCO3)cc1Cl	aSyn UTR act -144.8
Cc1ccc(C(=O)N/N=C2\CCCc3ccccc32)c(C)c1	aSyn UTR act -161
CC1CCCN(C(=S)NCCc2ccccc2)C1 (stereo not given)	aSyn UTR act -102
Cc1ccsc1/C=N/NC(=O)c1cccs1	aSyn UTR act -109
CC(/C=N/NC(=O)Cc1cccs1)=C\c1ccccc1	aSyn UTR act -156
NNc1nc(Nc2ccccc2)nc(Nc2ccccc2)n1	aSyn UTR act -117.0
Clc1ccc2[nH]c3c(NCCCN4CCOCC4)ncnc3c2c1	aSyn UTR act -62
O=C1c2ccccc2CN1CCSC(=S)N1CCSCC1	aSyn UTR act -109
CCc1cc2c(=O)c(-c3ccc4c(c3)OCCO4)coc2c(CN2CCCCC2C)c1O (stereo not given)	aSyn UTR act -65
Cc1ccc(NC(=O)NCCN2C(=O)C3C4C=CC(C4)C3C2=O)cc1 (stereo not given)	aSyn UTR act -81

Screening results deposited in PubChem BioAssay by Broad Institute.
